# Bioassay records as filed in PubChem BioAssay.
# An excerpt weighted towards active compounds, which were near 5.3% of everything screened.
# TDP1 block: TDP1 (human) enzyme inhibition | AID 485290 | recombinant TDP1, AlphaScreen DNA substrate cleavage | Q9NUW8 | Potency, µM (series often up to 130 µM), hits mostly inhibitors | 350,000 compounds, 0.28% hits; note: nearly all actives have a fitted effect of over 40% in size
#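 Signal: AlphaScreen proximity between streptavidin donor and anti-FITC acceptor beads on intact substrate. Reaction: Tdp1 1 nM, substrate 15 nM final, 5 min RT after 15 min compound preincubation.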
# BAZ2B block: BAZ2B (human) inhibition. Q9UIF8. AlphaScreen BAZ2B-H3K14Ac peptide displacement. Potency, µM (highest dose often 114 µM), usual class: inhibitors. 360,000 compounds, 4.4% hits. AID 504333; note: nearly all actives have a fitted effect of over 60% in size
#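 AlphaScreen luminescence quantifies BAZ2B engagement of H3K14Ac peptide; the protein and biotinylated peptide are both at 50 nM final, buffer PBS pH 7.4 with 0.01% Tween-20, all steps at room temperature.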
# HP1b chromo inh: blocks HP1-beta chromodomain binding to methylated histone tails | P83916 | AlphaScreen HP1-beta / biotin-H3K9me3 peptide binding | Potency, µM (highest dose often 114 µM), usual class: inhibitors | 390,000 compounds, 0.56% hits; note: nearly all actives have a fitted effect of over 70% in size
#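 AlphaScreen: HP1-beta (50 nM) preformed 30 min with biotin-H3(1-18)K9me3 peptide (50 nM) in PBS pH 7.4, 0.01% Tween-20. Compound added for 30 min at RT, then streptavidin donor/nickel chelate acceptor beads (10 ug/mL) for 30 min.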
# Six1-Eya2 inh: blocks human Six1 binding to Eya2; Q15475+O00167; AlphaScreen GST-Six1/His-Eya2 binding, biochemical; active compounds read low; activity change, % (test concentration not listed); 360,000 compounds, 0.56% hits; in the data active = activity change below about -65%; inconclusive = mostly about -30% to -63%
# Target sequence (O00167 whole entry, looked up): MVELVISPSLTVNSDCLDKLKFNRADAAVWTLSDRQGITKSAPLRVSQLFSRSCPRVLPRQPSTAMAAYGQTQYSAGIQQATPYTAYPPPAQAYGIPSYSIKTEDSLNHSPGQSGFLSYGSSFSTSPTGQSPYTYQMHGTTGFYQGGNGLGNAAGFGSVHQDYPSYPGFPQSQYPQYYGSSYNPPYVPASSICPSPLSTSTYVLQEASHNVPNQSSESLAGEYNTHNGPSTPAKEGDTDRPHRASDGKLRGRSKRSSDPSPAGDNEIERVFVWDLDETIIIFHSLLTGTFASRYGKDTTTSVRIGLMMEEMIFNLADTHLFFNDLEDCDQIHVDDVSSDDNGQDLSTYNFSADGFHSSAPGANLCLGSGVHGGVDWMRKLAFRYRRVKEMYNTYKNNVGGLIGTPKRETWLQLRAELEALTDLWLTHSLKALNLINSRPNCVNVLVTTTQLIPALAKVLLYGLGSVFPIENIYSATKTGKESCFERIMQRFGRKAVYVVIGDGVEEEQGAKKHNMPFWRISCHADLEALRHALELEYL
# Target sequence (Q15475 whole entry, looked up): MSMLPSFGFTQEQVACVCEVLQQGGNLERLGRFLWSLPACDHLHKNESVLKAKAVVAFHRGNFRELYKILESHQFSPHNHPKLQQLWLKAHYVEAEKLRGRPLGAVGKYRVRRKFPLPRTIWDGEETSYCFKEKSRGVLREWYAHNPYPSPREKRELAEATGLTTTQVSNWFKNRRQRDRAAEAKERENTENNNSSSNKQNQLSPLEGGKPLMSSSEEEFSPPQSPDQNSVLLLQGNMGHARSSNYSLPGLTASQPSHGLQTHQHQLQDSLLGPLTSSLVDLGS
#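 Homogeneous AlphaScreen proximity assay pairing GST-Six1 with His-tagged Eya2 (added as 5X mix: 250 nM and 500 nM) in 50 mM Tris pH 8.0, 300 mM NaCl, 1 mM TCEP. Glutathione donor and nickel acceptor beads; 1 h, 37 °C, dark.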
# CtBP-E1A inh: inhibitors of CtBP/E1A interaction; AlphaScreen GST-E1A/His-CtBP binding, 1536-well; active compounds read low; activity change, % (test concentration not listed); 340,000 compounds, 0.49% hits; in the data active = activity change below about -65%; inconclusive = mostly about -30% to -63%
#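 GST-E1A and His-tagged CtBP (125 nM each as 5X stock) were preincubated with pin-transferred compound for 2 h at 37 °C in the dark, then glutathione donor and nickel acceptor beads were added for 1 h before AlphaScreen reading.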
# JMJD2A Tudor inh: inhibitors of human JMJD2A Tudor domain; O75164; AlphaScreen JMJD2A-Tudor / H3K4me3 peptide binding; Potency, µM (doses to about 114 µM), hits mostly inhibitors; 390,000 compounds, 4.4% hits; note: nearly all actives have a fitted effect of over 50% in size
# Hits are given with their value; – = inactive; ? = inconclusive; · = not tested or not shown; ! = a repeat was not active; [ ] = dose if it differs, or a comment. Unless noted, calls come from the whole dose curve; as a rule, active = well fitted inhibition curve with a large enough effect; inconclusive = small, poorly fitted or top-dose-only effect; inactive = no such curve, though single readings can be large or run the other way.
SMILES,TDP1 block,BAZ2B block,HP1b chromo inh,Six1-Eya2 inh,CtBP-E1A inh,JMJD2A Tudor inh
O=c1[nH]n2c(=O)c3c([nH]c2c1N=Nc1cccc(C(F)(F)F)c1)CCCC3,–,–,–,?,–,?
Cc1cc(C)cc(NC(=O)c2cccc(C(=O)Nc3cc(C)cc(C)c3)c2)c1,–[12.3 µM],–,–,·,·,–
CCN(CC)S(=O)(=O)c1ccc(/C=C/C(=O)OCC(=O)NCc2ccco2)cc1,·,·,?,–,–,32µM
c1ccc(N2CCN(Cc3ccc4c(c3)OCO4)CC2)nc1,·,·,?,–,–,28.2µM
COc1ccc(NC(=O)NC2COc3ccccc3C2)cc1Cl (stereo not drawn),–,–,–,·,·,–
Cc1cc(C(=O)O)c(C)n1-c1ccccc1,–,–,–,–,–,–
COc1cc2c(cc1OC)CN(Cc1nc3ccsc3c(=O)[nH]1)CC2,·,40µM,–,–,–,?
C=CCc1ccccc1OCCNCc1ccccc1,–,?,?,–,–,0.891µM
CCc1oc(C(=O)O)cc1CN(CC)CC,–,–,–,–,–,31.6µM
Fc1ccccc1Nc1n[nH]c(=S)s1,–,50µM,45µM,–,–,2.8µM
CC(C)(C)c1cc(NCCCn2ccnc2)n2ncc(-c3ccccc3)c2n1,–,56.2µM,–,–,–,?
COc1ccc(NC(=O)/C(C#N)=C/c2ccc(-c3ccccc3C(=O)O)o2)cc1,·,–,–,–,–,–
CCSc1ncc(Cl)c(C(=O)N(Cc2ccccc2)c2ccc(OC)cc2)n1,–,–,–,·,·,–
O=C(/C=C/c1ccccc1)Oc1cccc2cccnc12,–,45µM,–,-73,·,–
O=C(c1ccco1)N(Cc1cccs1)c1ccc(F)cc1,–,–,–,·,·,–
COc1cc2c(cc1OC)/C(=C/C(=O)c1ccc(F)cc1)NCC2,·,50.1µM,–,?,–,?
O=C(O)c1cc2cc(F)ccc2[nH]1,89.1µM!,?,–,–,–,–
CCn1c(CN2CCOCC2)nc2cc(NC(=O)c3ccccc3[N+](=O)[O-])ccc21,–,–,–,·,·,–
Cc1ccc(C(=O)N(Cc2ccc(N(C)C)cc2)Cc2ccco2)cc1,–,35µM,?,·,·,40µM
CCOc1ccccc1NCc1nnc2n1CCCCC2,–,–,–,·,·,–
O=C(NCc1ccco1)c1ccc(COc2cccc3ccccc23)cc1,–,–,–,–,–,–
O=C(N[C@@H]1CC[C@H](CCn2cc(-c3ccccn3)nn2)O[C@@H]1CO)c1ccncc1,·,·,·,-75.6,–,·
COc1ccccc1Nc1ccc(N)cc1,–,28µM,?,–,?,50µM
CCC(C)c1ccc(OCCCCN2CCOCC2)cc1 (stereo not drawn),–,50µM,?,–,–,35µM
Cc1ccc(C(=O)N2c3ccccc3Sc3ccccc32)cc1,·,·,·,–,–,·
SMILES,TDP1 block,BAZ2B block,HP1b chromo inh,Six1-Eya2 inh,CtBP-E1A inh,JMJD2A Tudor inh
O=C(O)c1cccc(N2C(=O)C3C4C=CC(C4=C(c4ccccc4)c4ccccc4)C3C2=O)c1 (stereo not drawn),–,56µM,–,–,·,–[11.4 µM]
COc1ccccc1/C=C\C=N\n1c(-c2ccc(Cl)cc2Cl)n[nH]c1=S,–,?,?,–,–,?
CC(C)(C)N/N=C/c1cc(Cl)cc([N+](=O)[O-])c1O,–,?,–,–,–,?
Cc1cc(C)cc(Nc2cc(C)nc3nc(-c4ccco4)nn23)c1,–,–,–,·,·,–
C[C@@H](c1ccccc1)N1C(=O)[C@@H]2[C@H]3C(=CC[C@H]2C1=O)C(=O)[C@H]1O[C@H]1[C@H]3O,–[21 µM],·,·,·,·,·
CCCc1nn2c(=O)cc(COC(=O)c3ccccc3NC(=O)COc3ccccc3F)nc2s1,–,–,–,·,·,–
N[C@@]1(C(=O)O)CN[C@H](C(=O)O)C1,–,·,·,·,·,·
Cc1ccc(CNC(=O)C(=O)NCC(c2ccco2)S(=O)(=O)c2ccccc2)cc1 (stereo not drawn),–,–,–,·,·,–
CCOC(=O)CNC(=S)n1cnc(N)n1,–,79.4µM,–,–,–,–
COc1cccc(OCc2nc3ccccc3n2CCOc2ccc(C)cc2)c1,–,–,–,·,·,–
N#C/C(=C(/O)CCl)c1nnc2n1CCCCC2,–,79µM,–,–,–,20µM
O=C(CSc1nc(-c2cccs2)cc(C(F)(F)F)n1)Nc1cc(OCC(F)(F)F)cc([N+](=O)[O-])c1,–,–,–,–,–,22.4µM
O=C(NCc1ccc(Cl)cc1)c1ccc(NC(=O)N2CC3CCCN3c3ccccc32)cc1 (stereo not drawn),–,–,–,·,·,–
Nc1ccc(C(=O)Nc2ccccc2C(=O)O)cc1,–,–,–,–,?,–
O=C(/C=C/c1ccco1)NC(=S)Nc1cccc(-c2nc3ccccc3o2)c1,–,44.7µM,–,–,–,50.1µM
